Test results taken from PubChem BioAssay (EPA / NIEHS).
Results filed as inconclusive are left out. Calls of active or inactive are those of the source. The calls were made as follows, unless noted: active = hit-call score of the fitted dose curve at least 0.9, where 1 is the maximum; inactive = score below 0.9.

Assays:
[1] = ATG_NFI_CIS: Attagene CIS-FACTORIAL HepG2 Assay for human Nuclear Factor I (NFI) (AID 2282989); conditions: HepG2 cis-regulatory reporter, NFI response element transcription; actives raise or lower the signal
How it was run: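 Read-out: reporter mRNA via RT-PCR plus capillary electrophoresis with fluorescence detection. Transiently transfected HepG2 (endogenous TF activity on cis promoters), 24 h compound exposure; gain or loss of signal fitted against DMSO.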

[2] = target: Myc proto-oncogene protein (Homo sapiens) (UniProt P01106); test: ATG_Myc_CIS: Attagene CIS-FACTORIAL HepG2 Assay for human Myelocytomatosis (Myc) Proto-Oncogene Transcription Factor (AID 2282990); conditions: HepG2, Attagene cis-reporter transcription factor activity; actives raise or lower the signal
How it was run: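 Fluorescence intensity of reporter-specific cDNA fragments, separated by capillary electrophoresis, gives the signal. Transfected HepG2 cells carrying cis-promoter reporter constructs are incubated with compound for 24 h; DMSO serves as baseline.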

[3] = ATG_NF_kB_CIS: Attagene CIS-FACTORIAL HepG2 Assay for human Nuclear Factor Kappa B (NF-kB) (AID 2282991); conditions: HepG2 Attagene cis-factorial NF-kB reporter mRNA; actives raise or lower the signal
How it was run: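 HepG2, transient multi-reporter transfection, cis promoter elements (endogenous TFs). 24 h exposure. Total RNA → RT → PCR → 6-FAM label → HpaI → CE. Gain/loss vs DMSO.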

[4] = ATG_NRF2_ARE_CIS: Attagene CIS-FACTORIAL HepG2 Assay for human Nuclear Factor Erythroid 2 Related Factor 2 (NFR2) response to Antioxidant Response Elements (ARE) (AID 2282992); conditions: HepG2 Attagene ARE/NRF2 reporter, transcription factor activity; actives raise or lower the signal;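 as to AC50: reporter mRNA level measured by RT-PCR and capillary electrophoresis fluorescence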
How it was run: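 Cis-factorial assay: transfected HepG2 reporter library, 24 h dosing, mRNA readout via RT-PCR/CE; DMSO-referenced bidirectional analysis.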

[5] = ATG_Oct_MLP_CIS: Attagene CIS-FACTORIAL HepG2 Assay for human Octamer-Binding Transcription Factor (Oct) (AID 2282993); conditions: HepG2 Attagene cis-factorial Oct reporter, mRNA; actives raise or lower the signal
How it was run: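 Read-out: reporter mRNA via RT-PCR plus capillary electrophoresis of 6-FAM-labelled fragments. Transiently transfected HepG2, 24 h exposure, endogenous TF activity on cis elements. Gain or loss of signal fitted relative to DMSO.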

[6] = target: Cellular tumor antigen p53 (Homo sapiens) (UniProt P04637); test: ATG_p53_CIS: Attagene CIS-FACTORIAL HepG2 Assay for human p53 Transcription Factor (AID 2282994); conditions: HepG2 p53 cis-element reporter, Attagene mRNA; actives raise or lower the signal
How it was run: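 Using HepG2 hepatoma cells carrying cis-acting multiplexed reporters, mRNA induction is detected after a 24 h exposure. Gain- and loss-of-signal responses are fitted relative to DMSO-treated cells.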

[7] = target: human Peroxisome Proliferator-activated Receptor delta (PPARd), PPARD (gene 5467) (UniProt Q03181); test: ATG_PPARd_TRANS: Attagene TRANS-FACTORIAL HepG2 Assay for human Peroxisome Proliferator-activated Receptor delta (PPARd) (AID 2283002; active = hit-call score of the fitted dose curve at least 0.9, where 1 is the maximum)
How it was run: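 Fluorescence from capillary electrophoresis of labelled RT-PCR reporter fragments gives the signal; DMSO sets baseline. Cells: HepG2 transiently carrying GAL4-UAS reporter units plus chimeric nuclear receptor-Gal4 proteins, exposed to chemicals for 24 h.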

[8] = target: Retinoic acid receptor alpha (Homo sapiens) (UniProt P10276); test: ATG_RARa_TRANS: Attagene TRANS-FACTORIAL HepG2 Assay for human Retinoic Acid Receptor alpha (RARa) (AID 2283005; active = hit-call score of the fitted dose curve at least 0.9, where 1 is the maximum)
How it was run: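 HepG2 transiently transfected with multiplex GAL4-UAS reporter units including a human RARa–GAL4 chimera; 24 h compound exposure. Reporter mRNA quantified by RT-PCR, 6-FAM labeling and capillary electrophoresis; gain of signal versus DMSO.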

[9] = target: Peroxisome proliferator-activated receptor gamma (Homo sapiens) (UniProt P37231); test: ATG_PPARg_TRANS: Attagene TRANS-FACTORIAL HepG2 Assay for human Peroxisome Proliferator-activated Receptor-gamma (PPARg) (AID 2283007; active = hit-call score of the fitted dose curve at least 0.9, where 1 is the maximum)
How it was run: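 Multiplexed reporter transcription units in HepG2, 24 h dosing, reporter transcripts quantified by fluorescent RT-PCR and capillary electrophoresis. Increase over DMSO scored.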

[10] = target: Nuclear receptor subfamily 1 group I member 2 (Homo sapiens) (UniProt O75469); test: ATG_PXR_TRANS: Attagene TRANS-FACTORIAL HepG2 Assay for human Pregnane X Receptor (PXR) (AID 2283008; active = hit-call score of the fitted dose curve at least 0.9, where 1 is the maximum)
How it was run: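 Fluorescence intensity of FAM-labelled, HpaI-digested reporter amplicons, separated by capillary electrophoresis, quantifies induction. HepG2 cells with PXR-Gal4 trans-reporter system were exposed 24 h; DMSO defines baseline.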

[11] = target: human RAR-related Orphan Receptor beta (RORb), RORB (gene 6096) (UniProt Q92753); test: ATG_RORb_TRANS: Attagene TRANS-FACTORIAL HepG2 Assay for human RAR-related Orphan Receptor beta (RORb) (AID 2283010; active = hit-call score of the fitted dose curve at least 0.9, where 1 is the maximum)
How it was run: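 HepG2 cells transiently transfected with GAL4-UAS reporter units expressing chimeric NR-Gal4 protein; reporter mRNA measured 24 h after dosing by RT-PCR, 6-FAM labelling and capillary electrophoresis. Gain-of-signal fitted relative to DMSO baseline.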

[12] = target: human Retinoic Acid Receptor gamma (RARg), RARG (gene 5916) (UniProt P13631); test: ATG_RARg_TRANS: Attagene TRANS-FACTORIAL HepG2 Assay for human Retinoic Acid Receptor gamma (RARg) (AID 2283009; active = hit-call score of the fitted dose curve at least 0.9, where 1 is the maximum)
How it was run: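 HepG2 transiently transfected with GAL4-UAS reporter units and chimeric NR-Gal4 constructs; 24 h compound exposure. Reporter mRNA quantified by RT-PCR, FAM labeling, HpaI digestion and capillary electrophoresis; gain-of-signal versus DMSO.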

[13] = target: human Peroxisome Proliferator-activated Receptor alpha (PPARa), PPARA (gene 5465) (UniProt Q07869); test: ATG_PPARa_TRANS: Attagene TRANS-FACTORIAL HepG2 Assay for human Peroxisome Proliferator-activated Receptor alpha (PPARa) (AID 2283001; active = hit-call score of the fitted dose curve at least 0.9, where 1 is the maximum)
How it was run: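 HepG2 cells transiently transfected with multiplexed GAL4-UAS reporters driven by exogenous chimeric NR-Gal4 proteins; reporter mRNA measured after 24 h dosing. Read-out by RT-PCR, 6-FAM labelling, HpaI digestion and capillary electrophoresis; gain of signal versus DMSO.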

[14] = target: human Retinoic Acid Receptor beta (RARb), RARB (gene 5915) (UniProt P10826); test: ATG_RARb_TRANS: Attagene TRANS-FACTORIAL HepG2 Assay for human Retinoic Acid Receptor beta (AID 2283004; active = hit-call score of the fitted dose curve at least 0.9, where 1 is the maximum)
How it was run: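 HepG2 cells were transiently transfected with GAL4-UAS reporter units that report activity of exogenous chimeric NR-Gal4 proteins, then exposed to compound for 24 h. Reporter mRNA was quantified by RT-PCR with capillary electrophoresis fluorescence, as gain of signal over DMSO.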

Measured: AC50

Chain of Retinoic acid receptor alpha (Homo sapiens) (P10276 whole entry, looked up, the tested form may be a part): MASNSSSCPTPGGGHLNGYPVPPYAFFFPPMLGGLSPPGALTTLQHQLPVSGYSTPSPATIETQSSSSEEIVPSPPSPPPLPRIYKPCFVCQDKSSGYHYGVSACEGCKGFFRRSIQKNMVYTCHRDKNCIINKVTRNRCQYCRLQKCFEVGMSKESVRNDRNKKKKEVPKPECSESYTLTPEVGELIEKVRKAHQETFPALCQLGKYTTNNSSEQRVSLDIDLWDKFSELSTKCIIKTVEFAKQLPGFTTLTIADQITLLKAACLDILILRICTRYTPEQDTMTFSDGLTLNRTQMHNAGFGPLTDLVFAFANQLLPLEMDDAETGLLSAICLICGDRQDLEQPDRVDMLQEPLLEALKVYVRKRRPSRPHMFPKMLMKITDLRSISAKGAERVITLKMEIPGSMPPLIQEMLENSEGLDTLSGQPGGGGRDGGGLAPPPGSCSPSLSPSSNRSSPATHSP
Chain of Nuclear receptor subfamily 1 group I member 2 (Homo sapiens) (O75469 whole entry, looked up, the tested form may be a part): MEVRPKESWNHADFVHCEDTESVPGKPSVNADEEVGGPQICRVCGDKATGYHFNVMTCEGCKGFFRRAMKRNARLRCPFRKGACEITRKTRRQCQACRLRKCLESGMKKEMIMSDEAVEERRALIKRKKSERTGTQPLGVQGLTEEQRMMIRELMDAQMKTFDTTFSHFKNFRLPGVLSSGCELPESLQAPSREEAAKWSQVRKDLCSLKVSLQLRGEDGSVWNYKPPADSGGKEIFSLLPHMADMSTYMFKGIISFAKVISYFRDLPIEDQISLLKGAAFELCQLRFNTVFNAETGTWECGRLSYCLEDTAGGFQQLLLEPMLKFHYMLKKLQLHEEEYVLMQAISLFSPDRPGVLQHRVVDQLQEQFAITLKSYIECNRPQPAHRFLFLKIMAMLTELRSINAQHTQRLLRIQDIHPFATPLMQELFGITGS
Chain of human RAR-related Orphan Receptor beta (RORb), RORB (gene 6096) (Q92753 whole entry, looked up, the tested form may be a part): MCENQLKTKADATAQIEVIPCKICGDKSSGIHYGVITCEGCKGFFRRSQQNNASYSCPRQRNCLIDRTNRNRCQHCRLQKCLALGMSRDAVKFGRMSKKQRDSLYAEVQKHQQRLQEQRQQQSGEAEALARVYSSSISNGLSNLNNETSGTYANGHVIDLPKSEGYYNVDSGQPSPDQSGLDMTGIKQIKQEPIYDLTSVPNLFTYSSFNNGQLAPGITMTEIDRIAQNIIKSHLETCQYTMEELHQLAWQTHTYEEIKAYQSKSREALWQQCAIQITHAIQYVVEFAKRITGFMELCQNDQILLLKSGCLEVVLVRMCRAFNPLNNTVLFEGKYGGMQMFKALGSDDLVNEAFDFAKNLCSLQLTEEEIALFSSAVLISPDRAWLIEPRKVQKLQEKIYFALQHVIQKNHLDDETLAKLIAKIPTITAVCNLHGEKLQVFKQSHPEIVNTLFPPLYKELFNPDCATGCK
Chain of human Peroxisome Proliferator-activated Receptor delta (PPARd), PPARD (gene 5467) (Q03181 whole entry, looked up, the tested form may be a part): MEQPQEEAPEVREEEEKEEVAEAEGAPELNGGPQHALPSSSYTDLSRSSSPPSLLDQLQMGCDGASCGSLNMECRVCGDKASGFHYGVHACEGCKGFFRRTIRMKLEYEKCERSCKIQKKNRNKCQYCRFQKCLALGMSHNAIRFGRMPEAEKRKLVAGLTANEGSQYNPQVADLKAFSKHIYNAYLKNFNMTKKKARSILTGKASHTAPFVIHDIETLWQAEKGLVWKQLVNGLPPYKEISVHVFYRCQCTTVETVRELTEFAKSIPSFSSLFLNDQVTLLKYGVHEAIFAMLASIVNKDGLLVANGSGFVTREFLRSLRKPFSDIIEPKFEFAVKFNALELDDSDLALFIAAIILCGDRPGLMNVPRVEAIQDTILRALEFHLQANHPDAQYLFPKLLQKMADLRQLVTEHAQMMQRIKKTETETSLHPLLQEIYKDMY
Chain of human Retinoic Acid Receptor beta (RARb), RARB (gene 5915) (P10826 whole entry, looked up, the tested form may be a part): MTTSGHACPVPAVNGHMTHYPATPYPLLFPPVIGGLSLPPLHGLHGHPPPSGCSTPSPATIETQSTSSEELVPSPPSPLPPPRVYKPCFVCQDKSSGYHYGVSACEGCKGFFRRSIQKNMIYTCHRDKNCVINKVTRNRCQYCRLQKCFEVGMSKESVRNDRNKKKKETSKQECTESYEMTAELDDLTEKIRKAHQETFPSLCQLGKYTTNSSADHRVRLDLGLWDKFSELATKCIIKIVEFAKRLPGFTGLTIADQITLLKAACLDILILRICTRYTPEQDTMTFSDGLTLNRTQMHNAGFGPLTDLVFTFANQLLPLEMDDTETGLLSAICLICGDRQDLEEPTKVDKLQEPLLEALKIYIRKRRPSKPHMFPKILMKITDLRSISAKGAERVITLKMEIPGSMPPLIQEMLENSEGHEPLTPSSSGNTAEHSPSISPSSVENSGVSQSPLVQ
Chain of human Retinoic Acid Receptor gamma (RARg), RARG (gene 5916) (P13631 whole entry, looked up, the tested form may be a part): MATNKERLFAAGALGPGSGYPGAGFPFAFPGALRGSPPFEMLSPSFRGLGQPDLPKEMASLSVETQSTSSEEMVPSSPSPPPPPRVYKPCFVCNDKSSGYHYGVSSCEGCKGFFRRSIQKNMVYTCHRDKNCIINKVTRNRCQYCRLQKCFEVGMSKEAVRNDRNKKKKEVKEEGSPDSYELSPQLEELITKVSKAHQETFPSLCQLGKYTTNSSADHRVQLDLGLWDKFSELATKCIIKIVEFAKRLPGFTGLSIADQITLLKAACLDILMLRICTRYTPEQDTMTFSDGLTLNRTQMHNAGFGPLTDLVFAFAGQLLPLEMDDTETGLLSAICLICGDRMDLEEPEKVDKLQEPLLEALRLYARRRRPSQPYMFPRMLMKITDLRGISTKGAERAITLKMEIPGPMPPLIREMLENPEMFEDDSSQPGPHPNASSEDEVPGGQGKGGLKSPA
Chain of Myc proto-oncogene protein (Homo sapiens) (P01106 whole entry, looked up, the tested form may be a part): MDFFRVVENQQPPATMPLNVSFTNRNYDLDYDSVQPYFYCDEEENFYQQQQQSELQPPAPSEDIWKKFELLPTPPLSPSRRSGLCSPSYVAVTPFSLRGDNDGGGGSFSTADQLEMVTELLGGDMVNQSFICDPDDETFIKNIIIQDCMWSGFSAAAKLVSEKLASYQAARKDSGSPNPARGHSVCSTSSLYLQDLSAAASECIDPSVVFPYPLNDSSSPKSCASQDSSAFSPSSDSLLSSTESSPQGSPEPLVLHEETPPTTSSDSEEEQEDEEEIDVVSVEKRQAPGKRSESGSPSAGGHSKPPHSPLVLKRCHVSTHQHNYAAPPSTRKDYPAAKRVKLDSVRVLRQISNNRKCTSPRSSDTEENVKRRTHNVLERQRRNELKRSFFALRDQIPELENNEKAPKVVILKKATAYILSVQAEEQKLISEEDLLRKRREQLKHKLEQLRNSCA
Chain of Peroxisome proliferator-activated receptor gamma (Homo sapiens) (P37231 whole entry, looked up): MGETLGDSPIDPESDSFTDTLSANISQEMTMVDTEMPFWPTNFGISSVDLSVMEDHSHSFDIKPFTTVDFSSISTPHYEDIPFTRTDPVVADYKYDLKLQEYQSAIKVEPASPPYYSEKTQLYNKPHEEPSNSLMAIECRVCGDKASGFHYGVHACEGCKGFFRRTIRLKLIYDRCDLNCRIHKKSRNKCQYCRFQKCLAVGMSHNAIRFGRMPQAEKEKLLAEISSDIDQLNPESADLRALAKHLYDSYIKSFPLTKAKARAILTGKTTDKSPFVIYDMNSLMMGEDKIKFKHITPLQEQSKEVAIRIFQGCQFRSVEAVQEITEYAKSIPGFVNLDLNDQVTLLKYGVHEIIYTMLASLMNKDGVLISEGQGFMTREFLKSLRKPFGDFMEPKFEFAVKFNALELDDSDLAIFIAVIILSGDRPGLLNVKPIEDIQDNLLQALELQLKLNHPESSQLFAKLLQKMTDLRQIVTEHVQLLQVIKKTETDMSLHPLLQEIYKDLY
Chain of Cellular tumor antigen p53 (Homo sapiens) (P04637 whole entry, looked up): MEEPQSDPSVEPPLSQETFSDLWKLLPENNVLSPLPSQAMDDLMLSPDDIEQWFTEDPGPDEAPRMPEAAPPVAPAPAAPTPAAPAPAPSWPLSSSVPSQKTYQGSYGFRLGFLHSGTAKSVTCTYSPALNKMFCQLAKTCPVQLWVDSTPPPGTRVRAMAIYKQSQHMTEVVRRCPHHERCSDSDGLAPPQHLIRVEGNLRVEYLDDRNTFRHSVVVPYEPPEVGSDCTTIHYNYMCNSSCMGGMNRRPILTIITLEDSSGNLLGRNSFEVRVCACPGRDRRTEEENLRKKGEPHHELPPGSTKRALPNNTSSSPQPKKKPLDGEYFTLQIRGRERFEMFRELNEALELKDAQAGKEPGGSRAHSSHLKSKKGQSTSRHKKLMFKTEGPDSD
Chain of human Peroxisome Proliferator-activated Receptor alpha (PPARa), PPARA (gene 5465) (Q07869 whole entry, looked up, the tested form may be a part): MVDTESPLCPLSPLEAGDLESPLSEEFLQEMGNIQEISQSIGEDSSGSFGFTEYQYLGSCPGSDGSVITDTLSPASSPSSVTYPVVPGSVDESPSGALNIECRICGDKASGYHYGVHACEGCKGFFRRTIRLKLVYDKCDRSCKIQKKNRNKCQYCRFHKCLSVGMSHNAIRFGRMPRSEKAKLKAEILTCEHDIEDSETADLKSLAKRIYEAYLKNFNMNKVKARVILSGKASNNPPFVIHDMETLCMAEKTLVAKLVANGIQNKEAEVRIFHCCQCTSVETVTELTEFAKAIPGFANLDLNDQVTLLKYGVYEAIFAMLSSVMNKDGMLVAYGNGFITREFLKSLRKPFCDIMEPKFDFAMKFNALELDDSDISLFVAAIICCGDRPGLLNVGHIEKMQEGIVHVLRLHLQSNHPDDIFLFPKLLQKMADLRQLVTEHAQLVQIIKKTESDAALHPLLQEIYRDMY

Cc1ccc(C2OC[C@@H]3OC(c4ccc(C)cc4)O[C@H]([C@H](O)CO)[C@@H]3O2)cc1 (some centres undefined)
active: [4] 100 µM
not listed: [12] | [13] | [14]
inactive: all other assays above

CCN(CCO)c1cccc(C)c1
active: [10] 27 µM
not listed: [8] | [11] | [13] | [14]
inactive: all other assays above

CC(=O)NS(=O)(=O)c1ccc(N)cc1
not listed: [7] | [9] | [11] | [14]
inactive: all other assays above

CC/C=C\CCOC(=O)CCCCC
not listed: [7] | [9] | [11] | [12] | [13]
inactive: all other assays above

CCCCCCOc1cc(C)c(O)c(C)c1C
active: [3] 16.5 µM | [4] 7.78 µM | [9] 11.1 µM
not listed: [11] | [13]
inactive: all other assays above

CC(C)c1ccc(C=O)cc1
not listed: [8] | [12] | [13] | [14]
inactive: all other assays above

CN(C)c1ccc(C(=N)c2ccc(N(C)C)cc2)cc1
inactive: [2] | [3] | [4] | [7] | [10] | [12]
active: [1] 0.162 µM | [5] 0.143 µM | [6] 29.4 µM | [9] 26.6 µM

CCCCCCCCCCc1ccccc1
active: [5] 53.6 µM
not listed: [8] | [12] | [13] | [14]
inactive: all other assays above

Cc1cc(C)c(C)c(O)c1
not listed: [7] | [8] | [11] | [12] | [13]
inactive: all other assays above

CCCCCCCC(C)=O
not listed: [8] | [9] | [11] | [13] | [14]
inactive: all other assays above

O=C1C=CC(=O)O1
not listed: [7] | [9] | [10] | [12] | [14]
inactive: all other assays above
